Activity calls are given as the source filed them. Rule for the calls: active = hit-call score of the fitted dose curve at least 0.9, where 1 is the maximum; inactive = score below 0.9.

From PubChem BioAssay (EPA / NIEHS) come the findings set out here.

A short description of assay [1]: ATG_CRE_CIS: Attagene CIS-FACTORIAL HepG2 Assay for human cAMP Responsive Element (CRE) binding protein 3 (AID 2282926). The following applies: HepG2 CRE cis-reporter, Attagene multiplexed mRNA; actives raise or lower the signal. Put shortly: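 Assay format: transient reporter transfection of HepG2, 24 h treatment, total RNA isolation with DNase I step. Reporter abundance read by fluorescence after PCR and capillary separation; DMSO-normalised gain or loss fitting.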

The target in assay [2] is CCAAT/enhancer-binding protein beta (Homo sapiens) (UniProt P17676). In words: ATG_C_EBP_CIS: Attagene CIS-FACTORIAL HepG2 Assay for human CCAAT/Enhancer Binding Protein (C/EBP) beta (AID 2282927). The conditions noted are these: HepG2 Attagene cis-factorial transcription factor reporter; actives raise or lower the signal. Summed up:
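Following a 24 h incubation with test chemical, transfected HepG2 cells yielded RNA whose reporter transcripts were quantified by RT-PCR and fluorescent capillary electrophoresis, with DMSO serving as baseline for bidirectional fitting.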

A short description of assay [3]: ATG_CMV_CIS: Attagene CIS-FACTORIAL HepG2 Assay for human CMV (Internal Marker) (AID 2282928).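 Note: endpoint acts as a background internal control marker rather than a target.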 The following applies: HepG2 CMV promoter reporter, transcription factor profiling; actives raise or lower the signal. Summed up:
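Fluorescence intensity of RT-PCR-derived reporter fragments, resolved by capillary electrophoresis, gives the signal. HepG2 liver cells bearing transfected cis-element reporters were treated 24 h; activity in either direction was fit relative to DMSO-treated controls.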

A short description of assay [4]: ATG_DR4_LXR_CIS: Attagene CIS-FACTORIAL HepG2 Assay for human Liver X Receptor (LXR), DR4 submotif (AID 2282929). The conditions noted are these: HepG2 Attagene DR4 cis-reporter, mRNA transcription; actives raise or lower the signal. Put shortly: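 Cells were transfected with multiple reporter transcription units, exposed to chemicals for 24 hours, then lysed for RNA. Reporter mRNA induction was measured by RT-PCR with capillary electrophoresis detection and fitted in both directions relative to DMSO.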

The target of assay [5] is Aryl hydrocarbon receptor (Homo sapiens) (UniProt P35869). In words: ATG_Ahr_CIS: Attagene CIS-FACTORIAL HepG2 Assay for human Aryl Hydrocarbon Receptor (Ahr) (AID 2282930). The conditions noted are these: HepG2 AhR cis-factorial reporter transcription; actives raise or lower the signal. Put shortly:
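Values derive from bidirectional fitting against DMSO negative control. Underlying signal: cis-element reporter mRNA in transiently transfected HepG2, harvested 24 h post-dose and measured by RT-PCR plus capillary electrophoresis.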

Assay [6] is described as follows: ATG_AP_1_CIS: Attagene CIS-FACTORIAL HepG2 Assay for human Activator Protein 1 (AP-1) (AID 2282931). The conditions noted are these: HepG2 Attagene cis-factorial AP-1 reporter mRNA; actives raise or lower the signal. Put shortly: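 Endogenous transcription-factor activity in human HepG2 liver cells is read through a cis-promoter reporter transcript, sampled 24 h after dosing. Detection uses RT-PCR with capillary electrophoresis; values come from bidirectional fitting relative to DMSO.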

The nature of assay [7]: ATG_AP_2_CIS: Attagene CIS-FACTORIAL HepG2 Assay for human Activator Protein 2 (AP-2) (AID 2282932). The following applies: HepG2 AP-2 cis-reporter, Attagene transcription factor profiling; actives raise or lower the signal. Summed up:
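Cells (HepG2) transfected with promoter-driven reporter constructs, treated 24 h. Total RNA reverse-transcribed, reporter cDNA PCR-amplified, FAM-labelled by primer extension, digested, resolved by capillary electrophoresis. Activity fitted both directions versus DMSO.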

Assay [8] can be described thus: ATG_BRE_CIS: Attagene CIS-FACTORIAL HepG2 Assay for human Bone Morphogenetic Protein (BMP) Response Element (BRE) (AID 2282933). The following applies: HepG2 BMP response element reporter, Attagene transcription factor profiling; actives raise or lower the signal. Summed up: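 A HepG2 multiplex reporter system measured inducible reporter mRNA 24 h post-dosing. Detection: RT-PCR, 6-FAM primer extension, HpaI digestion, capillary electrophoresis. Activity fitted bidirectionally relative to DMSO.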

Assay [9] addresses Transcription factor E2F1 (Homo sapiens) (UniProt Q01094). In words: ATG_E2F_CIS: Attagene CIS-FACTORIAL HepG2 Assay for human E2F Transcription Factor 1 (AID 2282935). The conditions noted are these: HepG2 Attagene cis-reporter, E2F reporter RNA transcripts; actives raise or lower the signal. Summed up: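 First, HepG2 cells were transfected with reporter transcription units. Next, they were dosed for 24 h. Then RNA was isolated, converted to cDNA, PCR-amplified, FAM-labeled, HpaI-digested and analyzed by capillary electrophoresis.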

Assay [10] is described as follows: ATG_E_Box_CIS: Attagene CIS-FACTORIAL HepG2 Assay for human Enhancer Box (E-box) (AID 2282936). The following applies: HepG2 E-box cis-reporter transcription, actives raise or lower the signal. Summed up:
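Endogenous transcription factor activity was sensed in human HepG2 liver cells through transfected cis-promoter reporter units. After 24 h of dosing, total RNA was reverse-transcribed and reporter cDNA resolved by capillary electrophoresis.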

Assay [11] is described as follows: ATG_M_61_CIS: Attagene CIS-FACTORIAL HepG2 Assay for M61 Transcription Factor (Internal Marker) (AID 2282937). The conditions noted are these: HepG2 Attagene CIS-FACTORIAL M61 internal marker reporter; actives raise or lower the signal. Put shortly: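 Cells were transfected with reporter units under cis-regulatory promoters, treated with chemicals for 24 h, then lysed for RNA. Reporter transcripts were quantified by RT-PCR and capillary electrophoresis, and activity was fitted bidirectionally against DMSO.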

The nature of assay [12]: ATG_EGR_CIS: Attagene CIS-FACTORIAL HepG2 Assay for human Early Growth Response 1 (EGR1) (AID 2282938). The following applies: HepG2 Attagene CIS-FACTORIAL EGR reporter mRNA; actives raise or lower the signal. Put shortly: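 Endogenous TF activity in HepG2 liver cells was gauged through cis-promoter reporter constructs transiently transfected. After 24 h dosing, reporter mRNA was quantified by RT-PCR and capillary electrophoresis, and curves fitted in both directions versus DMSO.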

Assay [13] is described as follows: ATG_Ets_CIS: Attagene CIS-FACTORIAL HepG2 Assay for human Erythroblast Transformation Specific (ETS) (AID 2282941). The following applies: HepG2 ETS cis-reporter transcription, actives raise or lower the signal. Summed up:
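Multiplexed reporter transcript profiling: HepG2, 24 h treatment, total RNA to cDNA, PCR, 6-FAM labelling, HpaI cut, capillary electrophoresis. Gain- or loss-of-signal fitted against DMSO.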

The target of assay [14] is Hepatocyte nuclear factor 3-beta (Homo sapiens) (UniProt Q9Y261). In words: ATG_FoxA2_CIS: Attagene CIS-FACTORIAL HepG2 Assay for human Forkhead box A2 (FOXA2) (AID 2282942). The following applies: HepG2 cis-reporter transcription factor activity, 24 h; actives raise or lower the signal. Summed up:
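Endogenous transcription factor activity was read in HepG2 cells carrying transiently transfected cis-promoter reporter units. After 24 h dosing, reporter mRNA was quantified by RT-PCR and capillary electrophoresis, and values fitted bidirectionally versus DMSO.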

Assay [15] is described as follows: ATG_FoxO_CIS: Attagene CIS-FACTORIAL HepG2 Assay for human Forkhead box O (FoxO) (AID 2282943). The following applies: HepG2 Attagene cis-reporter, FoxO element, mRNA; actives raise or lower the signal. Put shortly:
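Values reflect reporter mRNA induction or loss in HepG2 cells 24 h post-dosing, fitted bidirectionally with DMSO as negative control and baseline. Detection used RT-PCR and fluorescence capillary electrophoresis.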

Assay [16] in a line: ATG_GATA_CIS: Attagene CIS-FACTORIAL HepG2 Assay for human GATA Binding Protein (AID 2282944). The conditions noted are these: HepG2 GATA cis-element reporter, Attagene multiplex mRNA; actives raise or lower the signal. Put shortly:
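Transfected cis-reporter HepG2 cells were treated with chemicals for 24 hours. Total RNA was then converted to cDNA, amplified with reporter-specific primers and analysed by fluorescent capillary electrophoresis, using DMSO-treated wells as baseline.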

Assay [17] is described as follows: ATG_GLI_CIS: Attagene CIS-FACTORIAL HepG2 Assay for human Zinc Finger Protein GLI1 (AID 2282945). The conditions noted are these: HepG2, Attagene cis-factorial reporter mRNA, GLI element; actives raise or lower the signal. Put shortly: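 HepG2 cells transiently transfected with cis-promoter multiplexed reporter units report endogenous transcription factor activity. After 24 h chemical exposure, reporter mRNA was quantified by RT-PCR, 6-FAM labelling, HpaI digestion and capillary electrophoresis, with bidirectional fitting against DMSO.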

For assay [18], the target named is Retinoic acid receptor alpha (Homo sapiens) (UniProt P10276). The assay is described as follows: ATG_DR5_RAR_CIS: Attagene CIS-FACTORIAL HepG2 Assay for human Retinoic Acid Receptor Alpha (RARE), DR5 submotif (AID 2282934). The conditions noted are these: HepG2 Attagene cis-factorial RARE DR5 reporter, mRNA; actives raise or lower the signal. Summed up: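 Endpoint fitted in both directions relative to DMSO as negative control. It reflects DR5 cis-element reporter mRNA induction in transiently transfected HepG2 cells, measured 24 h after dosing through RT-PCR and fluorescent capillary electrophoresis.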
Chain of Retinoic acid receptor alpha (Homo sapiens) (P10276 whole entry, looked up): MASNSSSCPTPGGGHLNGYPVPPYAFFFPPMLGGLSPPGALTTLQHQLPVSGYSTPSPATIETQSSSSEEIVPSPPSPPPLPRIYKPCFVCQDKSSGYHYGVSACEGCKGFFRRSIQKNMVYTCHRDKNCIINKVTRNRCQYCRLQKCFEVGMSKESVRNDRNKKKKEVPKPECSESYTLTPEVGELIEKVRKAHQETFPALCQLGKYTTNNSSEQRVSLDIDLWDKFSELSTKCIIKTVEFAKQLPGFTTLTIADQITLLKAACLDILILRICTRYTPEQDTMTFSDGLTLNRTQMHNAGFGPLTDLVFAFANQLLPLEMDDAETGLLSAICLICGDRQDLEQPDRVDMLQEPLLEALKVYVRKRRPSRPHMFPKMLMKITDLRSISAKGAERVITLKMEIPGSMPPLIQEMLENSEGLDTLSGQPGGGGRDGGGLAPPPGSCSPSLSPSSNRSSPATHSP

The nature of assay [19]: ATG_M_19_CIS: Attagene CIS-FACTORIAL HepG2 Assay for M19 Transcription Factor (Internal Marker) (AID 2282939). The conditions noted are these: HepG2 Attagene CIS-FACTORIAL M19 internal marker reporter; actives raise or lower the signal. Summed up: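 Chemical-treated HepG2 (24 h) with MRTU constructs; reporter transcripts detected by fluorescent RT-PCR fragment analysis on capillary electrophoresis. Internal background marker, DMSO as baseline.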

Chain of CCAAT/enhancer-binding protein beta (Homo sapiens) (P17676 whole entry, looked up): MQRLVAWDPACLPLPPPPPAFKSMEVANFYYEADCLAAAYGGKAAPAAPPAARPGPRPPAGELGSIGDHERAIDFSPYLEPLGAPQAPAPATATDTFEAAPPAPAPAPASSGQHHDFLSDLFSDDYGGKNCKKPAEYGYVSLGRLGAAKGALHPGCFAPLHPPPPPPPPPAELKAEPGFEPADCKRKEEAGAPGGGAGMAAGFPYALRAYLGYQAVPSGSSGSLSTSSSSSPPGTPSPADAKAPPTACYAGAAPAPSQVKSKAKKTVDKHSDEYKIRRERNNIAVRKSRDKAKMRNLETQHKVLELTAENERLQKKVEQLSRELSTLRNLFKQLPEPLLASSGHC
Chain of Transcription factor E2F1 (Homo sapiens) (Q01094 whole entry, looked up): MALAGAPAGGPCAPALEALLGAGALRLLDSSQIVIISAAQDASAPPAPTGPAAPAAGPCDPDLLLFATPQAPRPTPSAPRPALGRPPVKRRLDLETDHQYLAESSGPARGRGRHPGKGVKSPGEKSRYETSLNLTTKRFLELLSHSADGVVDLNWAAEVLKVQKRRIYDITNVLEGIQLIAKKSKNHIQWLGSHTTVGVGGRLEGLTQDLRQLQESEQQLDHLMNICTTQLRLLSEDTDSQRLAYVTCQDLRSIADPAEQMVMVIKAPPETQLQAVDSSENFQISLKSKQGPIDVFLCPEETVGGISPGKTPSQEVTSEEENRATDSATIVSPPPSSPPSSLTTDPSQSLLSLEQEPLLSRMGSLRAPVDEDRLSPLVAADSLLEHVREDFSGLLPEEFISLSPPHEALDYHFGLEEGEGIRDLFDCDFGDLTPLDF
Chain of Hepatocyte nuclear factor 3-beta (Homo sapiens) (Q9Y261 whole entry, looked up): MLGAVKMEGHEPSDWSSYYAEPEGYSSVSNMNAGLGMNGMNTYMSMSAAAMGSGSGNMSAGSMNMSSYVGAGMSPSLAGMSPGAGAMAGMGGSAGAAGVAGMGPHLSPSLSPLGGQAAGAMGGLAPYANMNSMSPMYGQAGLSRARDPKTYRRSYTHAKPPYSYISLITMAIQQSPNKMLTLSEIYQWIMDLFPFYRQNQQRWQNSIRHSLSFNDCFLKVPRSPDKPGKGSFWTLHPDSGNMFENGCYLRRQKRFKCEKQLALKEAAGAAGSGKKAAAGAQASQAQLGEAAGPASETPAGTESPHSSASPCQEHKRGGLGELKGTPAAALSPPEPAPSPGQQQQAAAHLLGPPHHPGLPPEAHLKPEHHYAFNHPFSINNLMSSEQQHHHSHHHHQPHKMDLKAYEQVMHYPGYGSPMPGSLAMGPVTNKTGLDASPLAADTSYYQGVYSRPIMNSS
Chain of Aryl hydrocarbon receptor (Homo sapiens) (P35869 whole entry, looked up): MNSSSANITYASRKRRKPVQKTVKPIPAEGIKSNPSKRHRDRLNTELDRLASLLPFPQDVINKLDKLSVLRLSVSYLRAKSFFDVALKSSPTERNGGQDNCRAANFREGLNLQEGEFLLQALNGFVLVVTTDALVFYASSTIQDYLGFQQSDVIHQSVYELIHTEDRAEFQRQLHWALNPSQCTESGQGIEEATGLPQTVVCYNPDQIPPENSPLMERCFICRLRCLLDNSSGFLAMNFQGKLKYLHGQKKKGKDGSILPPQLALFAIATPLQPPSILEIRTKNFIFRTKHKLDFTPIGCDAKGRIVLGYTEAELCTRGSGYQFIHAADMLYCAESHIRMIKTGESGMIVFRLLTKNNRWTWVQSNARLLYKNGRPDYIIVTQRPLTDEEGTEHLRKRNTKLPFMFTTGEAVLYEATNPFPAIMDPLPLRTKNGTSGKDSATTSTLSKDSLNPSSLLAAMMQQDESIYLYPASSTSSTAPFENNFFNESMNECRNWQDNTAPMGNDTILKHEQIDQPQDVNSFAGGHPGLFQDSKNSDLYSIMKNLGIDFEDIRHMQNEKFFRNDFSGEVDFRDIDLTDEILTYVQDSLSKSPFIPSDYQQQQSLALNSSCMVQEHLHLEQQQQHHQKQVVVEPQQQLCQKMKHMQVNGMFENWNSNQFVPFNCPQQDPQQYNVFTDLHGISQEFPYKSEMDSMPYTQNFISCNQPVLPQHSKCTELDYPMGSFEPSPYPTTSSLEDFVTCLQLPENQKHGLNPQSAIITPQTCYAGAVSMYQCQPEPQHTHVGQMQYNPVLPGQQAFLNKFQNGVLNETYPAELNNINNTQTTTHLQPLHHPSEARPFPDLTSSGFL

On to `C=C(C)[C@H]1CC=C(C)C(=O)C1`, for which the result in assay [1], in assay [2], in assay [3], in assay [4], in assay [5] and in assay [6] was inactive. In addition, the outcome in [7], in assay [8], in assay [9], in assay [10], in [11] and in assay [12] was inactive. The molecule was classed as inactive in assay [13], in assay [14], in assay [15], in assay [16] and in assay [17].
On to `O=C(O)c1cc(C(=O)O)cc([N+](=O)[O-])c1`, for which the call in [1], in assay [2], in [3], in assay [4], in assay [5] and in [6] was inactive. Moreover, the molecule was called inactive in assay [7], in assay [8], in [18], in assay [10], in [11] and in [12]. Further, the result in [19], in assay [13], in assay [14], in [15], in assay [16] and in assay [17] was inactive.
On to `C=C(C)CNCC`, for which the call in [1], in [2], in [3], in [4], in assay [5] and in assay [6] was inactive. The result in assay [7], in assay [8], in [18], in [10], in assay [11] and in [12] was inactive. Further, the outcome in [19], in [13], in assay [14], in assay [15], in [16] and in assay [17] was inactive.
Consider `CCCOCCO`, for which the call in [1], in assay [2], in [3], in [4], in assay [5] and in [6] was inactive. The molecule was called inactive in [7], in assay [18], in [9], in assay [10], in assay [11] and in assay [12]. For the same molecule, the result in [19], in assay [13], in [14], in assay [15], in assay [16] and in [17] was inactive.
`Cc1occc(=O)c1OC(=O)C(C)C`: the result in assay [1], in assay [2], in assay [3], in assay [4], in [5] and in assay [6] was inactive. The molecule was called inactive in assay [7], in assay [8], in assay [18], in [10], in [11] and in assay [12]. For the same molecule, the outcome in assay [19], in assay [13], in assay [14], in [15], in assay [16] and in assay [17] was inactive.
Regarding `[O-]n1ccccc1=S.[O-]n1ccccc1=S.[Zn+2]`, the outcome in assay [1], in assay [2], in assay [3], in assay [4], in [5] and in [6] was inactive. Moreover, the result in assay [7], in assay [18], in assay [9], in [11], in assay [12] and in [19] was inactive. The result in assay [13], in [14], in assay [15], in assay [16] and in assay [17] was inactive. The AC50 in assay [10] was 976 nM (active).
For the molecule `CC1(C)O[C@@H]2C[C@H]3[C@@H]4CCC5=CC(=O)C=C[C@]5(C)[C@@]4(F)[C@@H](O)C[C@]3(C)[C@]2(C(=O)CO)O1`, the molecule was called inactive in [1], in [2], in assay [3], in assay [4], in [6] and in assay [7]. In addition, the result in [8], in assay [18], in [10], in assay [11], in assay [12] and in assay [19] was inactive. Also, the outcome in [13], in assay [14], in [15], in assay [16] and in [17] was inactive. In assay [5], the AC50 is 82 nM (active).
